Compound activity from PubChem.
The list is not random: actives were taken first. Their share in the collection is about 3.5%.
TR SRC2 fluor cs: counter-screen for TRb-SRC2 inhibitors: fluorescence interference | TRb/SRC2 Texas Red total fluorescence interference | Potency, µM (series often up to 106 µM), without a hit: top-dose fluorescence change, negative = quenching | 280,000 tested, 0.29% active | AID 1479; active means well fitted curve in either direction with a large enough effect; inconclusive means small, poorly fitted or top-dose-only effect
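Flags fluorescent or light-absorbing compounds by total fluorescence, S + 2P, at 555 nm excitation and 632 nm emission. Mixture: 20 nM Texas Red SRC2 peptide, 0.6 uM human TRb LBD, 1 uM T3, 5% DMSO; compound exposure 5 h at ambient temperature.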
Tau fluor counter: counter-screen for tau fibril formation inhibitors; tau K18 P301L Alexa594 fluorescence, heparin fibrillization; Potency, µM (highest dose often 57.7 µM), for inactives: top-dose activity change, negative = decrease; 280,000 tested, 0.93% active; AID 1463; further: nearly all actives have a fitted effect of over 55% in size
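Human K18 P301L tau (15 uM unlabeled plus 0.24 uM Alexa 594-labeled, final) in 100 mM sodium acetate pH 7 was mixed with compound and 20 uM heparin and incubated 6 hr at 37 C.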
TRb-SRC2 inh: disrupts binding of human TR beta to SRC2 | 280,000 tested, 0.065% active | Potency, µM (top dose mostly 106 µM), for inactives: at the top dose activity change, negative = inhibition, most hits filed as inhibitors | AID 1469 | TRbeta-SRC2 peptide binding, fluorescence polarization; receptor liganded with 1 µM T3;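 further: plate controls were bound peptide for no effect and peptide without receptor for full effect; nearly all actives have a fitted effect of over 50% in size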
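Binding of a 20-amino-acid Texas Red SRC2 peptide (20 nM) to TRb ligand-binding domain (0.6 uM) with agonist T3 at 1 uM was followed by fluorescence polarization after a 5 hr room-temperature incubation.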
KDM4E inh: inhibitors of human JMJD2E histone demethylase; 230,000 tested, 1.6% active; Potency, µM (highest dose often 57.1 µM), for inactives: top-dose activity change, negative = inhibition, actives largely listed as inhibitors; JMJD2E catalytic domain, FDH-coupled NADH fluorescence (FDH is formaldehyde dehydrogenase); AID 2147; B2RXH2; active means well fitted inhibition curve with a large enough effect, not every such curve was filed as active; inconclusive means small, poorly fitted or top-dose-only effect, or another doubt; inactive means no such curve, though single readings can be large or run the other way;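 further: 0% = wells with enzyme and -100% = buffer wells without enzyme; nearly all actives have a fitted effect of over 50% in size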
Target sequence (B2RXH2 1-337 limits assumed): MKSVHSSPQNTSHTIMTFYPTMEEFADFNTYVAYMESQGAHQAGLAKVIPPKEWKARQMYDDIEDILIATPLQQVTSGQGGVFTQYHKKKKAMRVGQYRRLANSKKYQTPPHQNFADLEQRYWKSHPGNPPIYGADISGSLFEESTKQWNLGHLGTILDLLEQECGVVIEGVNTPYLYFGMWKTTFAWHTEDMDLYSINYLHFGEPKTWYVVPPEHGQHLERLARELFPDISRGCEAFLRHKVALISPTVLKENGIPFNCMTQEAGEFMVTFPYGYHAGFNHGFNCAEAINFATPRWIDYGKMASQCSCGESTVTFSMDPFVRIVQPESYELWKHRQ
Tau fibril ThT: tau fibrillization inhibition (ThT binding); P10636; recombinant tau K18 P301L (four-repeat tau fragment), heparin-induced fibrillization, ThT fluorescence; Potency, µM (doses to about 57.4 µM), without a hit: at the highest dose activity, negative = inhibition, hits mostly inhibitors; 270,000 tested, 2.1% active; AID 1460; further: nearly all actives have a fitted effect of over 55% in size
Target sequence (P10636 561-689 P618L limits assumed): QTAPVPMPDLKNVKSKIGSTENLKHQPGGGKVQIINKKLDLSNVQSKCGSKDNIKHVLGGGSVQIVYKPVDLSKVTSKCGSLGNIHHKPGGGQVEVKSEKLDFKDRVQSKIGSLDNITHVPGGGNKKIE
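In this qHTS, human K18 P301L tau is incubated with compound and heparin for 6 hr at 37 C, and Thioflavin T fluorescence then reports fibril load.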
Tau FP inhib: blocks human tau fibril formation measured by polarization; P10636; K18 P301L tau heparin fibrillization, Alexa594 FP, 6 h; Potency, µM (titrated, usually from 57.7 µM), inactives show at the top dose activity, negative = inhibition, hits mostly inhibitors; 280,000 tested, 0.39% active; further: nearly all actives have a fitted effect of over 55% in size
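Steps: dispense K18 P301L tau (15 uM plus 0.24 uM Alexa 594 tracer, final) in pH 7 sodium acetate; add compound; add heparin (20 uM final); incubate 6 hr, 37 C; add ThT (30 uM final); after 1 hr ambient, read FP.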
* = called active by the depositor; ? = inconclusive; . = no result shown; [ ] = remark or other dose. Unless noted, the call rests on the fitted dose curve; in most records, active means well fitted curve in the direction sought with a large enough effect; inconclusive means small, poorly fitted or top-dose-only effect, or another doubt; inactive means no such curve, though single readings can be large; an effect the other way counts as inactive or inconclusive. Unless noted, on the % scale 0 is the no-effect control and ±100 the full control effect; potency means the concentration at half of the fitted maximal effect.

SMILES	TR SRC2 fluor cs	Tau fluor counter	TRb-SRC2 inh	KDM4E inh	Tau fibril ThT	Tau FP inhib
COc1ccccc1C(=O)Nc1c(C(=O)c2ccccc2)oc2ccccc12	0.056µM*[quencher]	-29%	-12%	.	-5%	?
COc1ccc(NC(=S)N2CCN(C/C=C/c3ccccc3)CC2)cc1	-7%	-20%	1%	-2%	-11%	0%
O=C(NC(=S)NNC(=O)c1ccc(Cl)cc1Cl)c1cccnc1	-2%	-3%	0%	-7%	?	-5%
COc1ccc(Nc2ccc(OC)cc2)cc1	12%	?	?	?	10µM*	?
O=C(Cn1c(=O)n(Cc2nc(-c3ccccc3)no2)c(=O)c2cc3c(cc21)OCO3)Nc1ccccc1	-3%	-27%	-4%	.	16%	28µM*
COc1ccc(CNC(=O)CCC(=O)N2CCSc3ccccc32)cc1	0%	-8%	-1%	.	-1%	3%
O=C1NC(c2ccc(Cl)c([N+](=O)[O-])c2)Nc2ccccc21 (stereo unspecified)	-1%	-12%	-1%	3%	-16%	-6%
N#CC1=C(N)OC2=C(CCC/C2=C/c2ccoc2)C1c1ccoc1 (stereo unspecified)	6%	-21%	1%	25µM*	28µM*	?
COc1cc(O)c(C(=O)/C=C/c2ccc(OC)c(O)c2)c(OC)c1	-2%	?	9%	?	3.2µM*	-2%
Cc1cc(C(=O)NCCCN2CC(C)CC(C)C2)n(-c2ccccc2)n1 (stereo unspecified)	-2%	-11%	3%	4%	-7%	-1%
Cc1cc(C)nc(N2CCCC(C(=O)NCc3ccc4c(c3)OCO4)C2)n1 (stereo unspecified)	0%	6%	-2%	-3%	7%	4%
CCN(CC)Cc1cc(O)c(CN(CC)CC)cc1O	?	?	-10%	?	11µM*	?
N#C/C(=N\Nc1cccc(C(F)(F)F)c1)C(=O)c1csc(-c2cccnc2)n1	-6%	-15%	8%	-7%	4.5µM*	10%
Nc1n[nH]c(N)c1N=Nc1ccc(Cl)cc1Cl	-1%	?	7%	-6%	3.5µM*	7%
Nc1c(Cl)cc2c(c1Oc1ccccc1)C(=O)c1ccccc1C2=O	-3%	14µM*[quencher]	5%	3%	?	7%
COc1ccc(N/C=C/c2nc(SC)nnc2C)cc1	-8%	-17%	2%	-15%	3.2µM*	8%
COc1cccc(/C=N/Nc2nc3ccccc3[nH]2)c1OC	-1%	-27%	-4%	-26%	?	12%
Cc1cc(Nc2cccc(C(F)(F)F)c2)nc2ccc(NC(=O)c3cccc(Cl)c3)cc12	-23%	7.1µM*[quencher]	10%	.	?	?
CS/C(=N\S(=O)(=O)c1cccs1)Nc1ccc(Cl)cc1	-19%	-9%	1%	-8%	-2%	4%
COc1ccc(C2CC(=O)N3CN(Cc4ccco4)CSC3=C2C#N)cc1 (stereo unspecified)	1%	-23%	1%	-28%	25µM*	?
O=C1c2ccccc2-c2nc3ccccc3nc21	-5%	?	-9%	-3%	20µM*	?
O=C(NN=C1CCCCCCCCCCC1)c1ccccc1F	2%	9%	6%	24%	-4%	-4%
O=C(CNC(=S)NC(=O)C1CCCCC1)c1ccccc1	-1%	-9%	2%	-4%	-18%	-4%
CCCOc1ccc(C2C(=O)N(C3CCC(C)CC3)CC(=O)N2CCC2=CCCCC2)cc1OC (stereo unspecified)	-2%	11%	1%	.	-1%	6%
Cc1nn(C)c(C(=O)Nc2ccc(Br)cc2F)c1Br	-4%	23%	-6%	-2%	20%	6%
SMILES	TR SRC2 fluor cs	Tau fluor counter	TRb-SRC2 inh	KDM4E inh	Tau fibril ThT	Tau FP inhib
CCOC(=O)c1ccc(N2C(=O)c3n[nH]c(-c4cccs4)c3C2c2ccc(CC)cc2)cc1 (stereo unspecified)	-1%	?	-1%	.	-13%	?
O=C(Nc1ccc(Cl)c(Cl)c1)OCc1cccnc1	1%	?	-9%	4%	18%	14µM*
COC(=O)c1ccccc1NC(=O)c1cc2c(s1)-c1ccccc1OC2	-2%	-23%	-8%	.	?	-17%
Oc1ccc(-c2cn3c(n2)SCC3)cc1O	-4%	14µM*[quencher]	-1%	13µM*	10µM*	?
CC(=O)c1ccc(N2CCN(c3ccc(S(=O)(=O)NCCN(C)C)cc3[N+](=O)[O-])CC2)cc1	-1%	-12%	-7%	2%	.	-11%
COc1ccc(C(=O)N/C(=C/c2cccs2)c2nc3ccccc3[nH]2)cc1OC	-6%	-10%	-3%	?	-7%	-4%
CCCCC(CC)Cn1c(O)c(/C=C2\C=NN=C2c2ccccc2)sc1=S (stereo unspecified)	0%	0%	6%	2%	1%	18µM*
Cc1ccc(O)c(C(=O)/C=C/c2ccc3c(c2)OCCCO3)c1	-4%	1%	1%	-9%	15%	0%
Cc1c(-c2ccc(Br)cc2)nc2ccccn12	1%	-11%	0%	?	?	2%
O=C(/C=C/c1ccccc1[N+](=O)[O-])NCCc1ccc(F)cc1	-8%	-13%	3%	9%	-15%	6%
Oc1ccc(N=Nc2n[nH]c(-c3ccc(Cl)cc3)n2)cc1	-17%	?	9%	-15%	1.8µM*	4%
O=C1CC(=O)N(CCc2ccccc2)C(=O)N1CCc1ccccc1	4%	-26%	-8%	-12%	28µM*	?
COc1cc(/C=C2\SC(=S)N(NS(=O)(=O)c3ccc(C)cc3)C2=O)cc(OC)c1OC	-2%	-10%	-1%	-2%	?	6%
O=C(CC1Sc2ncnn2C1=O)Nc1ccc(Cl)cc1 (stereo unspecified)	2%	-12%	2%	1.6µM*	?	-9%
Cc1ccc(NC(=O)CCS(=O)(=O)c2cccc3nsnc23)c(C)c1	-1%	-11%	1%	.	-6%	-5%
C[C@H]1C(c2cccc(Cl)c2)=NN(c2ccccc2)[C@@H]1CO	-8%	16µM*[quencher]	8%	.	?	10%[81.3 µM]
O=C(O)c1cc(S(=O)(=O)N2CCOCC2)ccc1N1CCOCC1	0%	-3%	7%	4%	-9%	4%
